Source: the supplement of paper PMC8728848
Many of the other results were omitted from the sample, so the strongest signals are more common in it than they were.

Tests used:
Assay in all cases: glycan array binding signal (z-score within array); higher = stronger binding
Conditions in all cases: glycan notation: IUPAC condensed, linker removed; mutation: N224Q
[1] = biological target: Fuc(a1-2)Gal
How it was run: (§1)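 Glycan array binding is given as a within-array Z-score, which can be read as non-binding when negative. The arrays, 3228 of them, came from the Consortium for Functional Glycomics database and were retained only where the protein sequence was available. Z-scores were averaged across arrays of the same protein sequence at different concentrations or buffers and across linkers.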

[2] = biological target: Fuc(a1-2)Gal(b1-3)GlcNAc(b1-3)GalNAc
How it was run: as §1

[3] = biological target: Fuc(a1-2)Gal(b1-3)[Fuc(a1-4)]GlcNAc(b1-2)Man(a1-3)[Fuc(a1-2)Gal(b1-3)[Fuc(a1-4)]GlcNAc(b1-2)Man(a1-6)]Man(b1-4)GlcNAc(b1-4)[Fuc(a1-6)]GlcNAc(b1-4)[Fuc(a1-6)]GlcNAc
How it was run: as §1

[4] = biological target: Fuc(a1-2)Gal(b1-4)Glc6S
How it was run: as §1

[5] = biological target: Fuc(a1-2)Gal(b1-4)GlcNAc(b1-3)Gal(b1-4)GlcNAc(b1-2)Man(a1-3)[Fuc(a1-2)Gal(b1-4)GlcNAc(b1-3)Gal(b1-4)GlcNAc(b1-2)Man(a1-6)]Man(b1-4)GlcNAc(b1-4)GlcNAc
How it was run: as §1

[6] = biological target: Fuc(a1-2)Gal(b1-4)[Fuc(a1-3)]GlcNAc
How it was run: as §1

[7] = biological target: Fuc(a1-2)Gal(b1-4)[Fuc(a1-3)]GlcNAc(b1-3)Gal(b1-4)[Fuc(a1-3)]GlcNAc
How it was run: as §1

[8] = biological target: Fuc(a1-2)Gal(b1-4)[Fuc(a1-3)]GlcNAc(b1-3)Gal(b1-4)[Fuc(a1-3)]GlcNAc(b1-3)Gal(b1-4)[Fuc(a1-3)]GlcNAc
How it was run: as §1

[9] = biological target: Fuc(a1-2)Gal6S(b1-4)Glc
How it was run: as §1

[10] = biological target: Fuc(a1-2)[Gal(a1-3)]Gal(b1-4)GlcNAc(b1-2)Man
How it was run: as §1

[11] = biological target: Fuc(a1-2)[Gal(a1-3)]Gal(b1-4)GlcNAc(b1-2)Man(a1-3)[Fuc(a1-2)[Gal(a1-3)]Gal(b1-4)GlcNAc(b1-2)Man(a1-6)]Man(b1-4)GlcNAc(b1-4)[Fuc(a1-6)]GlcNAc
How it was run: as §1

[12] = biological target: Fuc(a1-2)[Gal(a1-4)]Gal(b1-4)GlcNAc
How it was run: as §1

[13] = biological target: Fuc(a1-2)[GalNAc(a1-3)]Gal
How it was run: as §1

[14] = biological target: Fuc(a1-2)[GalNAc(a1-3)]Gal(b1-4)Glc
How it was run: as §1

[15] = biological target: Fuc(a1-2)[GalNAc(a1-3)]Gal(b1-4)GlcNAc(b1-3)GalNAc
How it was run: as §1

[16] = biological target: Fuc(a1-2)[GalNAc(a1-4)]Gal(b1-4)GlcNAc
How it was run: as §1

[17] = biological target: Fuc(a1-3)GlcNAc
How it was run: as §1

[18] = biological target: Fuc(a1-3)[Gal(b1-4)]GlcNAc(b1-2)Man
How it was run: as §1

[19] = biological target: Fuc(a1-3)[Gal(b1-4)]GlcNAc(b1-3)Gal(b1-4)[Fuc(a1-3)]GlcNAc
How it was run: as §1

[20] = biological target: Fuc(a1-3)[Gal(b1-4)]GlcNAc(b1-6)[Gal(b1-3)GlcNAc(b1-3)]Gal(b1-4)Glc
How it was run: as §1

[21] = biological target: Fuc(a1-3)[Gal(b1-4)]GlcNAc6S
How it was run: as §1

[22] = biological target: Fuc(a1-4)GlcNAc
How it was run: as §1

[23] = biological target: Fuc(b1-3)GlcNAc
How it was run: as §1

[24] = biological target: Gal(b1-3)GalNAc(a1-3)[Fuc(a1-2)]Gal(b1-4)Glc
How it was run: as §1

[25] = biological target: Gal(b1-3)GlcNAc(b1-2)[Gal(b1-3)GlcNAc(b1-6)]Man(a1-6)[Gal(b1-3)GlcNAc(b1-2)Man(a1-3)]Man(b1-4)GlcNAc(b1-4)GlcNAc
How it was run: as §1

[26] = biological target: Gal(b1-3)GlcNAc(b1-6)Gal(b1-4)GlcNAc
How it was run: as §1

[27] = biological target: Gal(b1-3)GlcNAc6S
How it was run: as §1

[28] = biological target: Gal(b1-4)GlcNAc
How it was run: as §1

[29] = biological target: Gal(b1-4)GlcNAc(b1-2)Man(a1-3)[Gal(b1-4)GlcNAc(b1-2)Man(a1-6)]Man(b1-4)GlcNAc(b1-4)GlcNAc
How it was run: as §1

[30] = biological target: Gal(b1-4)GlcNAc(b1-2)Man(a1-3)[Gal(b1-4)GlcNAc(b1-2)Man(a1-6)]Man(b1-4)GlcNAc(b1-4)[Fuc(a1-6)]GlcNAc
How it was run: as §1

B1: AAL (Aleuria aurantia) (protein)
chain: MPTEFLYTSKIAAISWAATGGRQQRVYFQDLNGKIREAQRGGDNPWTGGSSQNVIGEAKLFSPLAAVTWKSAQGIQIRVYCVNKDNILSEFVYDGSKWITGQLGSVGVKVGSNSKLAALQWGGSESAPPNIRVYYQKSNGSGSSIHEYVWSGKWTAGASFGSTVPGTGIGATAIGPGRLRIYYQATDNKIREHCWDSNSWYVGGFSASASAGVSIAAISWGSTPQIRVYWQKGREELYEAAYGGSWNTPGQIKDASRPTPSLPDTFIAANSSGNIDISVFFQASGVSLQQWQWISGKGWSIGAVVPTGTPAGW
glycan array binding signal (z-score) [1]: 4.67
glycan array binding signal (z-score) [2]: -0.263
glycan array binding signal (z-score) [3]: 0.006
glycan array binding signal (z-score) [4]: 2.29
glycan array binding signal (z-score) [5]: 6.34
glycan array binding signal (z-score) [6]: 3.69
glycan array binding signal (z-score) [7]: 3.57
glycan array binding signal (z-score) [8]: 3.95
glycan array binding signal (z-score) [9]: 3.32
glycan array binding signal (z-score) [10]: -0.285
glycan array binding signal (z-score) [11]: -0.153
glycan array binding signal (z-score) [12]: 5.8
glycan array binding signal (z-score) [13]: 0.989
glycan array binding signal (z-score) [14]: -0.309
glycan array binding signal (z-score) [15]: -0.32
glycan array binding signal (z-score) [16]: 5.38
glycan array binding signal (z-score) [17]: 3.92
glycan array binding signal (z-score) [18]: -0.29
glycan array binding signal (z-score) [19]: 1.96
glycan array binding signal (z-score) [20]: 0.019
glycan array binding signal (z-score) [21]: -0.274
glycan array binding signal (z-score) [22]: 6.22
glycan array binding signal (z-score) [23]: 4.57
glycan array binding signal (z-score) [24]: -0.303
glycan array binding signal (z-score) [25]: -0.296
glycan array binding signal (z-score) [26]: -0.317
glycan array binding signal (z-score) [27]: -0.309
glycan array binding signal (z-score) [28]: -0.324
glycan array binding signal (z-score) [29]: -0.316
glycan array binding signal (z-score) [30]: -0.216
